Data from PubChem BioAssay (EPA / NIEHS).
Where “and” joins values, the source holds several entries; their conditions need not be identical. Equal entries are not always repeated. Inconclusive results are not listed. Calls of active or inactive are those of the source. The calls were made as follows, unless noted: active = hit-call score of the fitted dose curve at least 0.9, where 1 is the maximum; inactive = score below 0.9.

Columns and labels:
[1] = target: human Retinoic Acid Receptor beta (RARb), RARB (gene 5915) (UniProt P10826); experiment: ATG_RARb_TRANS: Attagene TRANS-FACTORIAL HepG2 Assay for human Retinoic Acid Receptor beta (AID 2283004; active = hit-call score of the fitted dose curve at least 0.9, where 1 is the maximum)
Sequence of human Retinoic Acid Receptor beta (RARb), RARB (gene 5915) (P10826 whole entry, looked up, the tested form may be a part): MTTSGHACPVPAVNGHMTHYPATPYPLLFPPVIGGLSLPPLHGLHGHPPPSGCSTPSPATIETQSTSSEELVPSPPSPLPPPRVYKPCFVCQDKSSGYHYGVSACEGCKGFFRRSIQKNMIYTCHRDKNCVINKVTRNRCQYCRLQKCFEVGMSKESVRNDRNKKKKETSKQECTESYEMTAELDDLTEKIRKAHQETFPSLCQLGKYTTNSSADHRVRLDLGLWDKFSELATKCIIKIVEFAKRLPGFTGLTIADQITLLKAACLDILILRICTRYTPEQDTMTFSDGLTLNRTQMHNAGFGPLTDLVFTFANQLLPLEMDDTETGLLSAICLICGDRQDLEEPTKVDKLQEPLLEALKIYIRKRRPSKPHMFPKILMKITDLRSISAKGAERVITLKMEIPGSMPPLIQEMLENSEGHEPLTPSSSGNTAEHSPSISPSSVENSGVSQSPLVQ
Procedure, shortened: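 HepG2 cells transiently transfected with multiplexed GAL4-UAS reporter units expressing chimeric NR–Gal4 fusions; 24 h compound exposure. Reporter mRNA quantified by RT-PCR, 6-FAM labelling, HpaI digestion and capillary electrophoresis; gain-of-signal fitted against DMSO baseline.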

[2] = target: Retinoic acid receptor alpha (Homo sapiens) (UniProt P10276); experiment: ATG_RARa_TRANS: Attagene TRANS-FACTORIAL HepG2 Assay for human Retinoic Acid Receptor alpha (RARa) (AID 2283005; active = hit-call score of the fitted dose curve at least 0.9, where 1 is the maximum)
Procedure, shortened: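 HepG2 cells transiently transfected with multiple reporter units expressing chimeric RARα-GAL4 fusion, with GAL4-UAS-driven reporters. After 24 h compound exposure, reporter mRNA induction quantified by RT-PCR and capillary electrophoresis with fluorescent labeling; gain-of-signal fitted relative to DMSO control.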

[3] = target: Peroxisome proliferator-activated receptor gamma (Homo sapiens) (UniProt P37231); experiment: ATG_PPARg_TRANS: Attagene TRANS-FACTORIAL HepG2 Assay for human Peroxisome Proliferator-activated Receptor-gamma (PPARg) (AID 2283007; active = hit-call score of the fitted dose curve at least 0.9, where 1 is the maximum)
Sequence of Peroxisome proliferator-activated receptor gamma (Homo sapiens) (P37231 whole entry, looked up, the tested form may be a part): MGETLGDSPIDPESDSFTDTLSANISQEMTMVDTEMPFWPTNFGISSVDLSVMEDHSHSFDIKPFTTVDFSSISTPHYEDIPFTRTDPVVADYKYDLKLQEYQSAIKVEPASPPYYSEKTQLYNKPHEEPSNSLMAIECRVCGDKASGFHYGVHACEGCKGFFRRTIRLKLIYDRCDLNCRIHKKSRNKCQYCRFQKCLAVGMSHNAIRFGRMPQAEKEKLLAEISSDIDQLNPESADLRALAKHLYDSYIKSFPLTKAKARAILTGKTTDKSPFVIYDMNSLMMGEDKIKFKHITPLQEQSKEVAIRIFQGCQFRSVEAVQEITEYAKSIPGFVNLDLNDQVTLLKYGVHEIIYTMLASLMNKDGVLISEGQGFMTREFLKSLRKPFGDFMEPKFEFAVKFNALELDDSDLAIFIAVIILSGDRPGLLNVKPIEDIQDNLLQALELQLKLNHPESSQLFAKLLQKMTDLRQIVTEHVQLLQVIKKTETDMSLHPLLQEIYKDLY
Procedure, shortened: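 Transient transfection of HepG2 with GAL4-UAS-driven reporter units; chemical dosing 24 h; total RNA → oligo(dT) RT → PCR with reporter primers → 6-FAM primer extension → HpaI digest 2 h 37 C → capillary electrophoresis. Positive direction vs DMSO.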

[4] = target: Nuclear receptor subfamily 1 group I member 2 (Homo sapiens) (UniProt O75469); experiment: ATG_PXR_TRANS: Attagene TRANS-FACTORIAL HepG2 Assay for human Pregnane X Receptor (PXR) (AID 2283008; active = hit-call score of the fitted dose curve at least 0.9, where 1 is the maximum)
Sequence of Nuclear receptor subfamily 1 group I member 2 (Homo sapiens) (O75469 whole entry, looked up, the tested form may be a part): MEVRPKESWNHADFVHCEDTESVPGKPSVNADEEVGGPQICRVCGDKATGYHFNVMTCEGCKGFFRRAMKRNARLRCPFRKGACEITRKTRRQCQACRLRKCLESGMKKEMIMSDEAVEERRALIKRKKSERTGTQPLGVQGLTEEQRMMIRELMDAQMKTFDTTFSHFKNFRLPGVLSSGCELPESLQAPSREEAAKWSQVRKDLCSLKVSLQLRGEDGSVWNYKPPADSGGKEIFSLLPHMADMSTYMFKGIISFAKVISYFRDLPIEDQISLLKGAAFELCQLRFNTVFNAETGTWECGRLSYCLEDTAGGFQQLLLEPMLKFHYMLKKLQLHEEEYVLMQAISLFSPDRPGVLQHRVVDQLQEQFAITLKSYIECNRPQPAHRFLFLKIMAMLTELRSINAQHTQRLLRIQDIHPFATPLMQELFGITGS
Procedure, shortened: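 Fluorescence intensity of FAM-labelled, HpaI-digested reporter amplicons, separated by capillary electrophoresis, quantifies induction. HepG2 cells with PXR-Gal4 trans-reporter system were exposed 24 h; DMSO defines baseline.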

[5] = target: human RAR-related Orphan Receptor beta (RORb), RORB (gene 6096) (UniProt Q92753); experiment: ATG_RORb_TRANS: Attagene TRANS-FACTORIAL HepG2 Assay for human RAR-related Orphan Receptor beta (RORb) (AID 2283010; active = hit-call score of the fitted dose curve at least 0.9, where 1 is the maximum)
Sequence of human RAR-related Orphan Receptor beta (RORb), RORB (gene 6096) (Q92753 whole entry, looked up, the tested form may be a part): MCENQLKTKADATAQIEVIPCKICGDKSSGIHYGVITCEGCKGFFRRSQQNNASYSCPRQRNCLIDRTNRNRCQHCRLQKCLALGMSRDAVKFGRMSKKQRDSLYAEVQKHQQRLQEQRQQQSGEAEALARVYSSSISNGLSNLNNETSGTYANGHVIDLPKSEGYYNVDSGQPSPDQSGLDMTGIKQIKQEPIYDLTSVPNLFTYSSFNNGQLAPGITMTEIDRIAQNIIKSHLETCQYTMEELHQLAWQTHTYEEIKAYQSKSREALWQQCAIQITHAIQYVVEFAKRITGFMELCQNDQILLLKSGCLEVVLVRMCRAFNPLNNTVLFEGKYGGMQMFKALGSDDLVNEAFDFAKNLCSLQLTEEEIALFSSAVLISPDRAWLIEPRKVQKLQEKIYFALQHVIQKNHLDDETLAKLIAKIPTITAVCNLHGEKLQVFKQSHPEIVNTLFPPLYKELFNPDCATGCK
Procedure, shortened: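 HepG2 cells were transiently transfected with multiplexed GAL4-UAS reporter units expressing chimeric nuclear receptor–GAL4 proteins, then dosed for 24 h. Reporter mRNA was quantified by RT-PCR with fluorescent labelling and capillary electrophoresis; gain of signal was fitted relative to DMSO.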

[6] = target: human RAR-related Orphan Receptor gamma (RORg), RORC (gene 6097) (UniProt P51449); experiment: ATG_RORg_TRANS: Attagene TRANS-FACTORIAL HepG2 Assay for human RAR-related Orphan Receptor gamma (RORg) (AID 2283011; active = hit-call score of the fitted dose curve at least 0.9, where 1 is the maximum)
Sequence of human RAR-related Orphan Receptor gamma (RORg), RORC (gene 6097) (P51449 whole entry, looked up, the tested form may be a part): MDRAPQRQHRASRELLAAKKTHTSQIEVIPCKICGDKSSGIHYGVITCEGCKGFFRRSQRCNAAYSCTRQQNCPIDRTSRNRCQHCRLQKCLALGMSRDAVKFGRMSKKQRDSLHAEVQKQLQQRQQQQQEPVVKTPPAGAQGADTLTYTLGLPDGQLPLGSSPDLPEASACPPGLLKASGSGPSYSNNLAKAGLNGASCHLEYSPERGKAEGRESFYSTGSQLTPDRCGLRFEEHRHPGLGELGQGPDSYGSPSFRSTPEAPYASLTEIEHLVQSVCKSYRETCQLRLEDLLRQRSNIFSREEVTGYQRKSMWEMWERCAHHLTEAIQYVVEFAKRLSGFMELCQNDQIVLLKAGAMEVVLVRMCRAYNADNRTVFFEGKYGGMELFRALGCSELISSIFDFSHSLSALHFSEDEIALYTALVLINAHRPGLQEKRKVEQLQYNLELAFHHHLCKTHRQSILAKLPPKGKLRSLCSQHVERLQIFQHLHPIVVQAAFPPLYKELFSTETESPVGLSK
Procedure, shortened: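 Readout: reporter transcript induction (RT-PCR, fluorescent primer extension, capillary electrophoresis) after 24 h compound exposure of transiently transfected HepG2 cells carrying a RORg-Gal4 chimera and GAL4-UAS reporters; DMSO served as baseline, with increasing signal fitted.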

[7] = target: Retinoic acid receptor RXR-alpha (Homo sapiens) (UniProt P19793); experiment: ATG_RXRa_TRANS: Attagene TRANS-FACTORIAL HepG2 Assay for human Retinoid X Receptor alpha (RXRa) (AID 2283012; active = hit-call score of the fitted dose curve at least 0.9, where 1 is the maximum)
Sequence of Retinoic acid receptor RXR-alpha (Homo sapiens) (P19793 whole entry, looked up, the tested form may be a part): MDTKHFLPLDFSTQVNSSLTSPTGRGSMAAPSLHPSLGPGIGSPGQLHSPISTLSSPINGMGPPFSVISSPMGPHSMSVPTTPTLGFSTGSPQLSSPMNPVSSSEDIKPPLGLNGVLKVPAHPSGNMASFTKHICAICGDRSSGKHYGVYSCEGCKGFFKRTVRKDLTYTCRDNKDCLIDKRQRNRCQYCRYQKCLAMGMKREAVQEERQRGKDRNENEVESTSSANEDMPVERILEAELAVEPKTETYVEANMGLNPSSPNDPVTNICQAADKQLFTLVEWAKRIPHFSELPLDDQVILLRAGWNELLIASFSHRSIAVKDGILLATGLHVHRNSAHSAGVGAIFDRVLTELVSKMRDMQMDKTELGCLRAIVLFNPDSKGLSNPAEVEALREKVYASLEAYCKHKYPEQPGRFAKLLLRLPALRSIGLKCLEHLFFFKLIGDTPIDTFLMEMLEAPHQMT
Procedure, shortened: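 HepG2 cells transiently transfected with multiplexed GAL4-UAS reporter units and chimeric NR-GAL4 fusions, dosed 24 h. Reporter mRNA measured by RT-PCR, FAM labelling, HpaI digestion and capillary electrophoresis; gain-of-signal fitted relative to DMSO baseline.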

[8] = target: human Thyroid Receptor alpha (THRa1), THRA (gene 7067) (UniProt P10827); experiment: ATG_THRa1_TRANS: Attagene TRANS-FACTORIAL HepG2 Assay for human Thyroid Receptor alpha (THRa1) (AID 2283014; active = hit-call score of the fitted dose curve at least 0.9, where 1 is the maximum)
Sequence of human Thyroid Receptor alpha (THRa1), THRA (gene 7067) (P10827 whole entry, looked up, the tested form may be a part): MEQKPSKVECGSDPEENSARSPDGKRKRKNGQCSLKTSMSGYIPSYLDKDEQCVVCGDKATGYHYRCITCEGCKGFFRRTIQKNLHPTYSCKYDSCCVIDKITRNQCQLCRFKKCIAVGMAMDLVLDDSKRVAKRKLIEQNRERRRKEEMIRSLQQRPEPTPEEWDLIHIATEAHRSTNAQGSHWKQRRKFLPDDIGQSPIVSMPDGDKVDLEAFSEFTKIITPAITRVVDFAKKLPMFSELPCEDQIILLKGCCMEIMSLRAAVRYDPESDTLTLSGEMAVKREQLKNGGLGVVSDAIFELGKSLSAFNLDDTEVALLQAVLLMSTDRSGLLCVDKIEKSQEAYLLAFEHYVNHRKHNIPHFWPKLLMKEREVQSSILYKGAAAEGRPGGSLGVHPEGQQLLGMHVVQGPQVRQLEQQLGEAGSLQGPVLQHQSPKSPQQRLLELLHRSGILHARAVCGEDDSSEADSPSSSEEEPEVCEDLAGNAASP
Procedure, shortened: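 HepG2 cells transiently transfected with multiplexed GAL4-UAS reporter units for exogenous chimeric THRa1-Gal4; reporter mRNA measured 24 h after dosing by RT-PCR, 6-FAM labelling, HpaI digestion and capillary electrophoresis. Gain-of-signal fitted versus DMSO baseline.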

[9] = target: human Vitamin D Receptor (VDR), VDR (gene 7421) (UniProt P11473); experiment: ATG_VDR_TRANS: Attagene TRANS-FACTORIAL HepG2 Assay for human Vitamin D Receptor (VDR) (AID 2283022; active = hit-call score of the fitted dose curve at least 0.9, where 1 is the maximum)
Sequence of human Vitamin D Receptor (VDR), VDR (gene 7421) (P11473 whole entry, looked up, the tested form may be a part): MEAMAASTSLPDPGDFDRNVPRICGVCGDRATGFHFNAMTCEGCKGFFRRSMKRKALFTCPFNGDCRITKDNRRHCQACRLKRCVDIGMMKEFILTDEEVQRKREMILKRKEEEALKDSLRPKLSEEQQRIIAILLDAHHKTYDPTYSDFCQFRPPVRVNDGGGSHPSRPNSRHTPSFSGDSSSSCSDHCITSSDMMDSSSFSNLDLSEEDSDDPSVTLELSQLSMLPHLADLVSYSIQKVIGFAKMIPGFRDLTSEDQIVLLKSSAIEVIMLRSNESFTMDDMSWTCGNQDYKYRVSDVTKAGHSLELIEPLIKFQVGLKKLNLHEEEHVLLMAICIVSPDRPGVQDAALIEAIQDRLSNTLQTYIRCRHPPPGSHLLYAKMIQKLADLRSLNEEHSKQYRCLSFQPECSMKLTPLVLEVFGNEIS
Procedure, shortened: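 HepG2 cells were transiently transfected with multiple GAL4-UAS reporter units, so signal reflects exogenous chimeric receptor-Gal4 activity. After 24 h compound exposure, reporter mRNA was measured by RT-PCR, fluorescent labelling and capillary electrophoresis, fitted for gain of signal versus DMSO.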

[10] = read-out: Intercellular Adhesion Molecule 1 (ICAM1), ICAM1 (gene 3383); experiment: BSK_3C_ICAM1: BioMAP Diversity Plus: 3C Assay for Intercellular Adhesion Molecule 1 (ICAM1) Biomarker Activity (AID 2283003); details: primary human endothelial cells (HUVEC); actives raise or lower the signal
Procedure, shortened: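 Primary human umbilical vein endothelial cells in the BioMAP 3C system were exposed to chemicals for 24 h, then ICAM-1 was quantified by ELISA. Activity was fitted bidirectionally against the DMSO negative control baseline.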

[11] = BSK_3C_Proliferation: Cell Proliferation Assessment in the BioMAP Diversity Plus: 3C Assay (AID 2283006); details: primary human endothelial cells (HUVEC);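 as to AC50: potency may reflect either rise or fall in cell number versus DMSO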
Procedure, shortened: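 Human umbilical vein endothelial cells were grown sub-confluent and exposed to chemical for 48 h, then fixed with 10% TCA and stained with 0.1% sulforhodamine B; absorbance at 560 nm gave relative cell number, fitted bidirectionally against DMSO baseline.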

[12] = target: human Retinoid X Receptor beta (RXRb), RXRB (gene 6257) (UniProt P28702); experiment: ATG_RXRb_TRANS: Attagene TRANS-FACTORIAL HepG2 Assay for human Retinoid X Receptor beta (RXRb) (AID 2283013; active = hit-call score of the fitted dose curve at least 0.9, where 1 is the maximum)
Sequence of human Retinoid X Receptor beta (RXRb), RXRB (gene 6257) (P28702 whole entry, looked up, the tested form may be a part): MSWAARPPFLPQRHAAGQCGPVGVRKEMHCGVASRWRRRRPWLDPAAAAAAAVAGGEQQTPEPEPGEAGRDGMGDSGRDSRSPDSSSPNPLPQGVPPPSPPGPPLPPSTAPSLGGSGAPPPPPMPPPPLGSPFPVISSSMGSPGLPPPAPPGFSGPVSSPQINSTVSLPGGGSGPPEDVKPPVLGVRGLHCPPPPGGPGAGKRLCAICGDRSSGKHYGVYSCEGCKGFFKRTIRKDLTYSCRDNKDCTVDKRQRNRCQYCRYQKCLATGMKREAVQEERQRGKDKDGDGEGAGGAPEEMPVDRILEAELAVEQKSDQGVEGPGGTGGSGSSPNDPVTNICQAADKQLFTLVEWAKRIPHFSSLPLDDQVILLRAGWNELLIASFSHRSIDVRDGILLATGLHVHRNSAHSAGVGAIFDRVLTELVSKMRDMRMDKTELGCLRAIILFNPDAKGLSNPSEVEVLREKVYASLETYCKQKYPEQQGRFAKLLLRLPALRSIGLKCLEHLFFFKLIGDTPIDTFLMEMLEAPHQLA
Procedure, shortened: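 HepG2 cells transiently transfected with multiplexed reporter units driven by GAL4-UAS and exogenous chimeric NR-Gal4 proteins; treated 24 h. Reporter mRNA measured by RT-PCR, 6-FAM labelling and capillary electrophoresis; gain-of-signal fitted versus DMSO baseline.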

[13] = read-out: E-selectin (Homo sapiens) (UniProt P16581); experiment: BSK_3C_Eselectin: BioMAP Diversity Plus: 3C Assay for Eselectin Biomarker Activity (AID 2283015); details: primary human endothelial cells (HUVEC); actives raise or lower the signal
Procedure, shortened: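 Primary human umbilical vein endothelial cells (3C system) were dosed with chemical and cell-surface E-selectin measured by ELISA 24 h later. Bidirectional curve fitting used DMSO as negative control and baseline.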

[14] = read-out: Interleukin-1 alpha (IL1a), IL1A (gene 3552); experiment: BSK_BE3C_IL1a: BioMAP Diversity Plus: BE3C Assay for Interleukin-1 alpha (IL1a) Biomarker Activity (AID 2283016); details: primary human bronchial epithelial cells; actives raise or lower the signal
Procedure, shortened: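 Human primary bronchial epithelial cells (BE3C system) were dosed with compound and IL-1a measured by ELISA 24 h later. Activity was fitted bidirectionally against DMSO baseline; cytotoxicity was tracked in parallel cultures by SRB total-protein staining.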

[15] = read-out: Monocyte Chemoattractant Protein-1 (MCP1), CCL2 (gene 6347); experiment: BSK_3C_MCP1: BioMAP Diversity Plus: 3C Assay for Monocyte Chemoattractant Protein-1 (MCP1) Biomarker Activity (AID 2283017); details: primary human endothelial cells (HUVEC); actives raise or lower the signal
Procedure, shortened: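 Primary human umbilical vein endothelial cells (3C system) were exposed to test chemical for 24 h, after which MCP-1 was quantified by ELISA. Activity was fitted bidirectionally against DMSO as negative control and baseline.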

[16] = read-out: Monocyte Chemoattractant Protein-1 (MCP1), CCL2 (gene 6347); experiment: BSK_4H_MCP1: BioMAP Diversity Plus: 4H Assay for Monocyte Chemoattractant Protein-1 (MCP1) Biomarker Activity (AID 2283018); details: primary human endothelial cells (HUVEC); actives raise or lower the signal
Procedure, shortened: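 Human umbilical vein endothelial cells (4H system) dosed with chemical; MCP-1 measured by ELISA 24 h after dosing. Bidirectional curve fitting against DMSO negative control as baseline; parallel SRB total-protein staining tracks overt cytotoxicity.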

[17] = read-out: Human Leukocyte Antigen - DR isotype (HLADR), HLA-DRA (gene 3122); experiment: BSK_3C_HLADR: BioMAP Diversity Plus: 3C Assay for Human Leukocyte Antigen - DR isotype (HLADR) Biomarker Activity (AID 2283019); details: primary human endothelial cells (HUVEC); actives raise or lower the signal
Procedure, shortened: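 Primary human umbilical vein endothelial cells (3C system) were dosed with compound and cell-surface HLA-DR was quantified by ELISA at 24 h. Activity was fitted bidirectionally against DMSO as negative control and baseline.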

[18] = read-out: Interleukin-8 (IL8), CXCL8 (gene 3576); experiment: BSK_3C_IL8: BioMAP Diversity Plus: 3C Assay for Interleukin-8 (IL8) Biomarker Activity (AID 2283020); details: primary human endothelial cells (HUVEC); actives raise or lower the signal
Procedure, shortened: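 Primary human umbilical vein endothelial cells (3C system) were exposed to test chemical for 24 h, then IL-8 was quantified by ELISA. Responses were fitted bidirectionally against DMSO vehicle as baseline.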

[19] = read-out: Monokine induced gamma interferon (MIG), CXCL9 (gene 4283); experiment: BSK_3C_MIG: BioMAP Diversity Plus: 3C Assay for Monokine induced gamma interferon (MIG) Biomarker Activity (AID 2283021); details: primary human endothelial cells (HUVEC); actives raise or lower the signal;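 as to AC50: MIG protein level measured by immunoassay in the treated endothelial cultures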
Procedure, shortened: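 Primary human umbilical vein endothelial cells in the 3C system were exposed to chemical for 24 h, after which MIG was quantified by ELISA. Activity was fitted bidirectionally against DMSO as negative control and baseline.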

Measured: AC50

Sequence of E-selectin (Homo sapiens) (P16581 whole entry, looked up): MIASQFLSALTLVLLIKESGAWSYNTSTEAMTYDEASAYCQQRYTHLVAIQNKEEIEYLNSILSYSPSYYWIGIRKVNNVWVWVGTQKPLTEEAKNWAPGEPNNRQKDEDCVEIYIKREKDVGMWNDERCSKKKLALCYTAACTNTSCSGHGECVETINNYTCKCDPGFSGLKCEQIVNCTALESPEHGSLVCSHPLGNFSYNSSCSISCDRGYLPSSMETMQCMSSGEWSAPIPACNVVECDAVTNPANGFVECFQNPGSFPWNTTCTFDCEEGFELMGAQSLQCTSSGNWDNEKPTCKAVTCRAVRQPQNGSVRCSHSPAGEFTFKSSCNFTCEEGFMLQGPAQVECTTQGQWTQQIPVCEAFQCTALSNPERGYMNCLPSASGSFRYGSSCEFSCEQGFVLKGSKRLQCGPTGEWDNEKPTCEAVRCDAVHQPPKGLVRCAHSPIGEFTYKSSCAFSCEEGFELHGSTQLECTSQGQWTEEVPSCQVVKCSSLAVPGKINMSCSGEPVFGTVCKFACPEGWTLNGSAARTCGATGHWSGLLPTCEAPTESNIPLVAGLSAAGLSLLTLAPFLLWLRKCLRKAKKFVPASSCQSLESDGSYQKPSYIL

COC(O)c1ccccc1 (stereo not given)
inactive: [1] | [2] | [3] | [4] | [5] | [6] | [7] | [8] | [9]

C=CC(=O)OCCC(F)(F)C(F)(F)C(F)(F)C(F)(F)C(F)(F)C(F)(F)C(F)(F)C(F)(F)F
not listed: [1] | [2] | [6] | [9]
inactive: all other assays above

N=C(N)c1ccc(OCCCCCOc2ccc(C(=N)N)cc2)cc1
inactive: [10] | [7] | [14] | [15] | [16] | [19] | [9]
active: [11] 5.13 µM | [13] 0.932 µM | [17] 10.1 µM | [18] 12.3 µM

CN(C)c1ccc(C(=C2C=CC(=[N+](C)C)C=C2)c2ccccc2)cc1
active: [10] 0.337 µM | [11] 0.0248 µM | [3] 1.75 µM and 1.45 µM | [4] 3.02 µM | [13] 0.205 µM | [14] 0.214 µM | [15] 0.0082 µM | [16] 0.0192 µM | [17] 0.0082 µM | [18] 0.668 µM | [19] 0.356 µM
inactive: [6] | [7] | [9]

COc1cccc(O)c1
not listed: [1] | [2] | [3] | [4] | [5] | [9]
inactive: all other assays above

CCCCC(CC)C(=O)OCCOCCOCCOCCOC(=O)C(CC)CCCC (stereo not given)
active: [11] 20 µM | [4] 35.3 µM | [13] 13.6 µM | [17] 11.4 µM
not listed: [1] | [2] | [5] | [6] | [12]
inactive: all other assays above

O=C(CCCN1CCC(O)(c2ccc(Cl)cc2)CC1)c1ccc(F)cc1
active: [11] 7.3 µM | [18] 9.25 µM
inactive: [10] | [12] | [8] | [13] | [14] | [15] | [16] | [17] | [19]

CS(=O)(=O)c1ccc([C@@H](CC2CCCC2)C(=O)Nc2cnccn2)cc1Cl
active: [11] 31.6 µM | [4] 3.42 µM
not listed: [1] | [2] | [5] | [6] | [8] | [9]
inactive: all other assays above
